# Screening results deposited in PubChem by several laboratories.
# This is a sample that favours compounds with a hit; in the whole collection about 3.1% have one here.
# Mcl1-Bid inh – disrupts binding of human Mcl-1 to Bid peptide; Q07820; TR-FRET Mcl-1/Bid-Dy647 peptide binding, 1536-well; inhibition, % at 21.7 µM; 220,000 tested, 0.97% active; AID 1021;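 active means compounds that cut the binding signal by more than half at the single screening dose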;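 further: His-tagged Mcl-1 with europium anti-His antibody binding Bid BH3 peptide; 0% = Mcl-1 plus peptide wells and 100% = peptide-only wells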
# Target sequence (Q07820 whole entry, looked up): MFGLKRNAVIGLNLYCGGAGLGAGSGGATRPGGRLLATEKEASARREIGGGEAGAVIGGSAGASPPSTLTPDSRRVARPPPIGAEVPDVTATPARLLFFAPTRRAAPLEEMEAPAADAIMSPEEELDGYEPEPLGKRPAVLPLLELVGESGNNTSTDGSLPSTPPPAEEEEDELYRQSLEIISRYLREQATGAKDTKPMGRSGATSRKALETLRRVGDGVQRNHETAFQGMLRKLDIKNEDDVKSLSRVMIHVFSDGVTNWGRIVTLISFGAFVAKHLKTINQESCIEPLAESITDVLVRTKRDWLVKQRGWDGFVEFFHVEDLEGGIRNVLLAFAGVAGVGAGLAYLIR
# Mcl1 Noxa PPI – Mcl-1/Noxa interaction inhibition; Q07820; TR-FRET Mcl-1/Noxa peptide binding, 2 h; inhibition, % at 21.7 µM; 220,000 tested, 1.5% active; AID 1022;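 active means compounds that cut the protein-peptide binding signal by more than 50% relative to plate controls in a single-dose test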;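 further: His-tagged Mcl-1 with rhodamine Noxa BH3 peptide and terbium anti-His antibody; 0% = Mcl-1 plus Noxa peptide wells and 100% = peptide-only wells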
# p47phox inh – inhibitors of human p47phox binding | P14598 | p47phox/p22phox peptide binding, fluorescence polarization, 2 h | inhibition, % at 24.7 µM | 220,000 tested, 0.53% active | AID 1274;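 active means inhibition above about 30%, limit read from the data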;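 further: 0% = p47phox with labelled peptide and 100% = labelled peptide alone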
# 14-3-3 Bad inh – disrupts binding of bovine 14-3-3 zeta to phospho-Bad peptide; TR-FRET 14-3-3zeta/Dy647-pBad peptide displacement, 1 h; inhibition, % at 21.7 µM; 220,000 tested, 0.71% active; AID 781; P63103;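 active means inhibition above about 70%, limit read from the data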;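 further: 0% = full 14-3-3 plus peptide FRET controls and 100% = background without 14-3-3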
# Target sequence (P63103 whole entry, looked up): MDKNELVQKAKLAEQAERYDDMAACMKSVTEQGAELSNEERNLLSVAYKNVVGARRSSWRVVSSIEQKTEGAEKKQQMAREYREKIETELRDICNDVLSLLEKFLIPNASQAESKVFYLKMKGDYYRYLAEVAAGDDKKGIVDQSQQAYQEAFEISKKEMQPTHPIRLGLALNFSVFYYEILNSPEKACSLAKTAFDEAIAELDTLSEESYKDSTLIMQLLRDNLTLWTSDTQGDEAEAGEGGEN
# Mcl-1 Bim block – inhibitors of Bim-Mcl-1 interaction, human; AID 1009; 190,000 tested, 0.1% active; Bead-based flow cytometry, Bim peptide-Mcl-1 binding; Q07820; inhibition, % at 10 µM; in the data active means inhibition above about 40%;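 further: 0% = no compound tracer wells and 100% = peptide blocker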
# * hit, by the source's call; x = not tested or not shown; [ ] = dose if it differs, or a comment.
SMILES,Mcl1-Bid inh,Mcl1 Noxa PPI,p47phox inh,14-3-3 Bad inh,Mcl-1 Bim block
O=Cc1cn(CC(O)CN2CCCCC2)c2ccccc12 (stereo not drawn),-43.9,0.8,-3.6,-13.7,0.0
Oc1c(CN2CCN(c3ccccc3)CC2)cc(Br)c2cccnc12,-187.7,-106.0,-79.8,-11.5,x
COC(=O)c1ccc(OCC(O)CN(CC(C)C)CC(C)C)cc1 (stereo not drawn),-31.4,7.2,-46.3,-1.6,-3.0
COc1ccc(C(C)(C)C)cc1NC(=O)COC(=O)c1ccc([N+](=O)[O-])o1,-11.1,3.6,9.5,-13.3,-3.0
Cc1ccc(C)c(S(=O)(=O)Nc2cc(SCC(=O)O)c(O)c3ccccc23)c1,-15.9,79.0*,6.9,83.9*[fluorescence artefact?],4.0
COc1cc(/C=N/NC(=O)C(Cc2c[nH]c3ccccc23)NC(=O)OCC(C)C)cc([N+](=O)[O-])c1OCc1ccccc1 (stereo not drawn),-17.1,-4.4,1.6,-11.0,2.0
Cc1cc2ncn(/N=C/c3ccc([N+](=O)[O-])s3)c2cc1C,26.4,87.3*,-9.6,3.6,-1.0
CC1(C)C2CCC(C2)C1(C)NC(=O)CN1CCN(Cc2ccccc2)CC1 (stereo not drawn),36.5,28.9,2.7,72.3*,-3.0
O=C(Cc1cccs1)Nc1nnc(Cc2ccccc2)s1,-38.8,82.1*,-54.4,-14.2,-17.0
CCC(C)(C)n1nnnc1CN(Cc1ccc(Cl)cc1)Cc1ccco1,56.9*,35.8,-15.1,-10.6,2.0
Cc1ccnc(NC(=O)Nc2ccc(Br)cc2Cl)c1,-17.1,6.0,-2.4,-5.5,0.0
COc1cccc(NC(=O)C(NCC(C)(C)CN(C)C)c2ccccc2)c1 (stereo not drawn),32.1,34.5,-10.6,70.3*,-3.0
Cc1ccc2c(c1)C1CCCC3C1N2CC(=O)N3Cc1ccccc1 (stereo not drawn),-54.9,51.5*,-19.6,-14.8,-3.0
CCOCCCNCC(=O)Nc1ccccc1N1CCOCC1,42.1,22.4,-26.6,71.0*,0.0
O=C(O)CN1C(=O)/C(=C/c2ccsc2)SC1=S,-32.4,2.4,-51.5,10.3,-2.0
COc1cccc(Nc2nc(-c3sc(NC(=O)c4ccco4)nc3C)cs2)c1,-49.9,42.1,-49.8,50.0,56.0*
COC(=O)c1[nH]c2ccccc2c1NC(=O)c1ccccc1[N+](=O)[O-],-3.7,-2.7,-8.2,-11.4,93.0*
CC(=NCCN1CCN(C(=S)Nc2ccccc2)CC1)C1=C(O)CC(C)(C)CC1=O,-72.2,-17.6,-12.0,-8.7,-2.0
O=C(Cc1ccccn1)Nc1ccccc1,16.0,23.9,-8.2,73.0*[fluorescence artefact?],-2.0
COc1cc(C(=O)O)nc2ccc([N+](=O)[O-])cc12,16.5,29.2,-10.1,22.0,2.0
CCC(C)(C)n1nnnc1C(c1ccc(O)cc1)N1CCc2ccccc2C1 (stereo not drawn),-10.9,59.4*,3.1,-0.8,-2.0
Cc1ccc(C(=O)CN(C(=O)c2ccc(Cl)c(Cl)c2)N2C(=O)C3C4C=CC(C4)C3C2=O)cc1 (stereo not drawn),80.3*,x,-4.5,-0.4,-3.0
O=C1CCCC2=C1C(c1ccc(O)c(O)c1)Nc1ccc3ncccc3c12 (stereo not drawn),-24.3,76.8*,-1.4,-9.4,5.0
OC(c1ccccn1)c1c[nH]c2ccccc12 (stereo not drawn),-36.8,0.2,35.2*,16.0,1.0
NC(=O)C1CCCN(C(=S)Nc2cccc3ccccc23)C1 (stereo not drawn),-44.8,8.8,-10.4,-7.4,7.0
SMILES,Mcl1-Bid inh,Mcl1 Noxa PPI,p47phox inh,14-3-3 Bad inh,Mcl-1 Bim block
COc1cccc(-c2noc(CCC(=O)NCC3CCCO3)n2)c1 (stereo not drawn),-1.2,-3.0,x,-3.9,-4.0
COc1ccccc1Nc1nc(-c2sc(NC(=O)c3ccccc3)nc2C)cs1,-32.2,26.5,-4.8,20.3,0.0
O=C(CN1C(=O)NC2(CCCCC2)C1=O)NC1CCCc2ccccc21 (stereo not drawn),-13.5,-19.3,-25.2,-1.0,0.0
CC(C)CCN1CCN(C2CSCCSC2)CC1CCO (stereo not drawn),-55.5,18.0,41.6*,-5.6,-3.0
COc1cccc(N=Nc2c(N)[nH]n3c(=O)cc(-c4ccccc4)nc23)c1,56.1*,29.3,16.7,23.2,3.0
O=[N+]([O-])c1cccc(-c2nc3ccc([N+](=O)[O-])cc3[nH]2)c1,10.1,58.1*,-42.7,10.2,2.0
CN(C)c1ccc(C(c2nnnn2C(C)(C)C)N2CCc3ccccc3C2)cc1 (stereo not drawn),-10.2,68.3*,-7.3,13.4,0.0
C=CCN1C(=O)/C(=C/c2ccsc2)SC1=S,1.2,17.4,14.1,-8.1,64.0*
CCOc1ccc(-c2csc3ncn(-c4ccc(OC)cc4)c(=O)c23)cc1,84.1*,4.7,-3.5,-0.5,-1.0
S=C1N(c2ccccc2)C(c2cccc3ccccc23)N2CCCN12 (stereo not drawn),2.4,3.8,-2.9,-5.4,-3.0
S=c1[nH]nc(-c2cc(-c3ccccc3)n[nH]2)n1/N=C/c1ccc(Br)s1,47.7,69.9*,14.5,49.9,x
CC(=O)/C(C=Nc1noc(C)c1Br)=C(\C)O,5.8,0.9,-2.0,-7.1,x
CC1C/C(=C/c2ccco2)C(=O)/C(=C/c2ccco2)C1 (stereo not drawn),-12.8,52.8*,-31.3,-4.0,16.0
O=C(c1ccccc1SCc1ccccc1)N1CCCCCC1,-16.1,-13.2,-2.6,0.5,0.0
CN(C)S(=O)(=O)c1ccc(C(=O)OCC(=O)c2ccc3c(c2)NC(=O)CO3)cc1,7.6,-10.8,-12.7,10.2,x
CN(C)c1ccc(C(CNC(=O)c2ccccc2)c2c[nH]c3ccccc23)cc1 (stereo not drawn),-0.9,68.1*,-34.2,3.4,-2.0
Cc1nc(SCC(=O)NC(=O)NC(C)(C)C)nc(C)c1C,-16.8,-21.3,-10.9,-1.7,x
c1ccc2[nH]c(SCc3cn4cccnc4n3)nc2c1,-9.7,10.8,-2.9,1.5,-7.0
CCC(C)NC(=O)C(Sc1ccccc1)c1ccccc1 (stereo not drawn),-19.1,17.3,-0.9,-4.2,1.0
CCCn1c(N)c(C(=O)CSc2nc3ccccc3c(=O)n2Cc2ccccc2)c(=O)[nH]c1=O,-44.7,-130.1,18.2,60.8,2.0
CN(CC(=O)NC1CCCCCCC1)S(=O)(=O)c1cnc[nH]1,-10.6,13.1,2.2,-8.7,-4.0
COc1ccc(C(Nc2ccccn2)c2oc(CO)cc(=O)c2O)cc1 (stereo not drawn),42.5,65.2*,12.0,4.2,-5.0
O=C(Nc1ccccc1)c1nc2ccccc2s1,-5.3,26.6,0.5,4.9,-8.0
Cc1cc(C(=O)NC2CCCc3ccccc32)no1 (stereo not drawn),-6.5,14.4,-11.9,-8.5,46.0*
Cc1ccc(F)cc1NC(=O)CSc1ncccn1,-21.0,3.3,-1.8,0.2,0.0
C#CCOCCOCCOCCNc1nc(N2CCN(C(=O)[C@H]([C@@H](C)O)n3cc(CCCCN)nn3)CC2)nc(N2CCN(C(=O)[C@H](Cc3ccc(O)cc3)n3cc(CCO)nn3)CC2)n1,3.6,21.3,-2.0,40.3,0.0
O=Nc1c(O)n(Cc2ccc(Cl)c(Cl)c2)c2ccccc12,0.5,5.9,-19.5,-13.2,0.0
